Among the data in PubChem BioAssay (NCI) are growth values, retold here.

About 83,000 compounds went through this panel and 20% of them were active in at least one assay; those are over-represented in the sample as a whole.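 Note: values are percent growth. 100 is the growth of untreated cells, values between 100 and 0 indicate rising inhibition; between -100 and 0 indicates cell death.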 Unmarked numbers belong to inactive results. Active and inactive are the calls of the source. Rule for the calls: active = growth percent below 10; inactive = the rest.

Holding throughout (assay): NCI-60 one-dose screen, 48 h (100 = growth as untreated, 0 = no growth, -100 = all killed)
Conditions in all cases: 10 µM unless noted

Assay [1] concerns DU-145 prostate.
Assay [2] relates to K-562 leukemia.
Assay [3] deals with MALME-3M melanoma.
For assay [4], the system named is MDA-MB-231 breast.
In assay [5] the test system is RXF 393 renal.
For assay [6], the system named is SF-268 CNS.
The test system of assay [7] is SF-295 CNS.
The subject of assay [8] is SF-539 CNS.
Assay [9] relates to UACC-257 melanoma.
Assay [10] deals with M14 melanoma.
Assay [11] concerns HCT-15 colon.
For assay [12], the system named is HT29 colon.
In assay [13] the test system is SNB-75 CNS.
Assay [14] deals with SNB-19 CNS.
Assay [15] has as its system U251 CNS.
Assay [16] relates to PC-3 prostate.
The test system of assay [17] is SK-MEL-5 melanoma.
Assay [18] deals with UACC-62 melanoma.
For assay [19], the system named is LOX IMVI melanoma.
Assay [20] has as its system SK-MEL-28 melanoma.

For `Cc1ccccc1NC(=O)c1cccc(NC(=O)CCl)c1`, the growth was 69.4% in [1]; 28.1% in [2]; 79.6% in assay [3]; 49.7% in assay [4]; 49.7% in assay [5]; 60.1% in [6]. For the same compound, the growth in [7] was 38.4%; in assay [8], 51.3%; in assay [9] it was 47.5%; in assay [10], 50.5%; in assay [11], 43.5%; in assay [12], 35.6%. Moreover, the growth was 53.9% in assay [13]; 72.7% in [14]; -53.1% (active) in assay [15]; 55.8% in assay [16]; 44.2% in assay [17]; 24.4% in assay [18]. Besides, the figures for the growth in [19] and in assay [20] were -47.5% (active) and 71.1%, respectively.

In the case of `O=C(OCCOCCO)N(c1cccc(Br)c1)c1nc(SCCN2CCOCC2)nc2c1cnn2CC(Cl)c1ccc(Br)cc1` (stereo not given), the growth was 41.3% in [1]; 2.12% (active) in assay [2]; -29.1% (active) in assay [3]; 1.49% (active) in assay [4]; -30% (active) in [5]; 5.17% (active) in assay [6]. The growth in assay [7] is -66.6% (active); in assay [8], -25.2% (active); in assay [9], 2.33% (active); in assay [10] it was -14.1% (active); in assay [11], -38.8% (active); in assay [12], 0.205% (active). The growth was 47.7% in assay [13]; -69% (active) in assay [14]; 14.9% in assay [15]; 12.1% in assay [16]; 34.2% in [17]; -58.9% (active) in assay [18]. Moreover, the growth was -92.8% (active) in assay [19] and -43.5% (active) in assay [20].

For `Nc1cc2ccccc2c(=O)n1NC(=O)c1ccc(Br)cc1`, the growth in assay [1] was 109%; in assay [2] it was 101%; in assay [3], 89.7%; in assay [4] it was 66.8%; in assay [5], 112%; in assay [6] it was 89.8%. Moreover, the growth in [7] was 103%; in assay [8], 67.5%; in [9], 104%; in assay [10], 91.7%; in assay [11], 99.4%; in [12], 118%. Further, the growth was 58.4% in assay [13]; 84.5% in [14]; 96.1% in assay [15]; 95.3% in assay [16]; 88.1% in assay [17]; 80.6% in assay [18]. Also, the growth in assay [19] is 84.2%; in [20] it was 88%.

For `COc1ccc(NC(=O)Cn2c(/C=C/c3cccc(OC)c3)nc3ccccc3c2=O)cc1`, the growth in [1] is 74.3%; in assay [2], 84%; in assay [3], 62.7%; in assay [4], -30.3% (active); in [5], -31.9% (active); in [6] it was 66.1%. For the same compound, the growth is 34.6% in [7]; -45.7% (active) in [8]; 81.1% in [9]; 61.2% in assay [10]; 70.9% in assay [11]; 51.8% in [12]. Further, the growth is -34.5% (active) in [13]; 56.4% in assay [14]; -26.5% (active) in assay [15]; 73.9% in assay [16]; 92.7% in assay [17]; 57.8% in assay [18]. Also, the growth in assay [19] is 22.4%; in [20], 89.3%.

Regarding `Cc1cccc(-c2ccccc2Oc2ccc3nnc(Cl)n3n2)c1`, the growth was 111% in assay [1]; 103% in [2]; 94.4% in assay [3]; 107% in assay [4]; 107% in [5]; 106% in assay [6]. Also, the growth was 95.3% in assay [7]; 98.8% in assay [8]; 99% in [9]; 97.6% in assay [10]; 99.6% in assay [11]; 107% in [12]. The growth in assay [13] is 89.4%; in [14], 97.8%; in assay [15] it was 94.6%; in assay [16], 103%; in [17], 98.5%; in assay [18] it was 96.8%. The growth in assay [19] is 93.7%; in [20], 107%.

`NS(=O)(=O)c1ccc(N2N=C(c3ccc(NC(=O)Nc4ccccc4)cc3)CC2c2ccc(Br)cc2)cc1` (stereo not given): the growth in [1] was -7.86% (active); in assay [2] it was 16.7%; in assay [3] it was -97.1% (active); in assay [4], -94.8% (active); in assay [5] it was -96.4% (active); in assay [6], -29.7% (active). Also, the growth in assay [7] is -64.9% (active); in assay [8] it was -99.2% (active); in assay [9], -16.8% (active); in assay [10], -69.2% (active); in assay [11], -89.1% (active); in assay [12] it was -57% (active). The growth in assay [13] is -43.1% (active); in assay [14], -98.2% (active); in [15] it was -86.2% (active); in assay [16], -45.2% (active); in assay [17], -99.8% (active); in assay [18] it was -96.2% (active). For the same compound, the growth in assay [19] is -100% (active); in [20], -98.1% (active).

On to `O=C(N=Nc1c(O)[nH]c2ccc(Cl)cc12)c1ccc2nc(-c3ccc(Cl)cc3)[nH]c2c1`, for which the growth in [1] is 5.09% (active); in [2], 8.93% (active); in [3], -1.72% (active); in [4] it was -79.9% (active); in assay [5], -27.7% (active); in assay [6], 0.662% (active). The growth is -12.5% (active) in assay [7]; -93.6% (active) in [8]; 57.8% in [9]; -6.49% (active) in assay [10]; 78.6% in [11]; 16.9% in assay [12]. The growth is -21.3% (active) in assay [13]; -52.2% (active) in assay [14]; -88.3% (active) in assay [15]; 28.1% in assay [16]; 66.8% in assay [17]; -59% (active) in [18]. In addition, the growth in [19] is -100% (active); in assay [20], -79.3% (active).

Turning to `Nc1cc(-c2c[nH]c3ccc(F)cc23)nc2cc(-c3c[nH]c4ccccc34)nn12`, the growth in [1] is 26.9%; in assay [2], 5.2% (active); in assay [3] it was -28% (active); in [4], -65.5% (active); in [5], 36.5%; in [6], 35.4%. Also, the growth in assay [7] is -66% (active); in assay [8], -74.8% (active); in assay [9], -63.3% (active); in [10], -23.1% (active); in assay [11], -61.2% (active); in assay [12] it was -42.8% (active). Also, the growth in assay [13] was 66.2%; in assay [14], -19.1% (active); in assay [15] it was -19.1% (active); in [16] it was 10.3%; in assay [17], -4.35% (active); in assay [18] it was -8.04% (active). Further, the growth is -83.9% (active) in assay [19] and -33.9% (active) in assay [20].
